{"source": "PubChem BioAssay AID2013", "about": "(Sanford-Burnham Center for Chemical Genomics, 2009)", "note": "Screen size: about 290,000 compounds; about 370 (0.13%) were called active. For the sample, actives were picked, then their nearest neighbours and some compounds at random. Entries with a potency or affinity are not part of this list. Unmarked numbers belong to inactive results.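 The calls were made as follows: active = spots per cell inhibited over 60%, with over 100 cells counted and total cytoplasm intensity under 500,000; inconclusive = wells with under 100 cells, flagged as likely toxic; inactive = the rest.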"}
{"target": "G-protein coupled receptor 55 (Homo sapiens) (UniProt Q9Y2T6)", "sequence (Q9Y2T6 whole entry, looked up)": "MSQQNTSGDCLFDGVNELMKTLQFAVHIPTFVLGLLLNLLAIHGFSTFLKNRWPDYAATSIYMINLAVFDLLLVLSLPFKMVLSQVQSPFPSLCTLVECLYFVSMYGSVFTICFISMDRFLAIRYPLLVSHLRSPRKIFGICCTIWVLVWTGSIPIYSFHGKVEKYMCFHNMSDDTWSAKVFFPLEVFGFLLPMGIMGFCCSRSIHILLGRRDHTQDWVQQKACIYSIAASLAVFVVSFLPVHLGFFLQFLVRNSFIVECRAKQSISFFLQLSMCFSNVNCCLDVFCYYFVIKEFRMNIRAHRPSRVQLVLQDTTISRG", "assay": "GPR55 antagonists blocking LPI-driven arrestin recruitment, primary screen, imaging, U2OS, beta-arrestin-GFP, LPI agonist (AID 2013);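 also: U2OS cells stably carrying GPR55 and arrestin-GFP stimulated by 5 µM LPI near EC80; imaged beta-arrestin-GFP aggregate spots per cell after agonist stimulation; plate controls were LPI-stimulated DMSO wells for no effect and DMSO wells without LPI for full effect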", "conditions": "U2OS GPR55 beta-arrestin-GFP translocation imaging, LPI antagonism; at 10 µM; stronger effect = higher value"}
{"smiles": "CCN(CC)S(=O)(=O)c1cc(C(=O)Nc2cc(C)[nH]n2)ccc1Cl", "inhibition": "17.6%"}
{"smiles": "CCn1c(Cn2nnc(-c3ccccc3)n2)nnc1SCC(=O)Nc1ccccc1", "inhibition": "-10.2%"}
{"smiles": "Cc1ccc(NC(=O)c2ccccc2OCC(=O)c2ccccc2)cc1", "inhibition": "-5.2%"}
{"smiles": "CCOc1ccccc1C1c2[nH]c3ccccc3c2C[C@H]2C(=O)N(C3CCN(Cc4ccccc4)CC3)CC(=O)N12", "note": "(stereo partly specified)", "inhibition": "-0.7%"}
{"smiles": "Cc1cc(C(=O)Cn2nc(C(=O)O)c3ccccc3c2=O)c(C)n1C1CC1", "inhibition": "3.9%"}
{"smiles": "COc1ccc(S(=O)(=O)N2CCCCCC2)cc1N(C)S(=O)(=O)c1ccc(Cl)cc1", "inhibition": "18.7%"}
{"smiles": "CCN(CC(O)CON=C1c2ccccc2-c2ccccc21)S(=O)(=O)c1ccc(Cl)cc1", "note": "(stereo unspecified)", "inhibition": "80.9% (active)"}
{"smiles": "CCCn1c2c(c(O)c(C(=O)Nc3ncccc3O)c1=O)CCCC2", "inhibition": "-10.6%"}
{"smiles": "COc1ccccc1-c1c(-c2ccc(O)cc2O)n[nH]c1C(F)(F)F", "inhibition": "5.7%"}
{"smiles": "Cc1nc2c(oc3ccc(Cl)cc32)c(=O)[nH]1", "inhibition": "-10.2%"}
{"smiles": "CC1(C)Cc2ccccc2-c2nc3ccccc3c(=O)n21", "inhibition": "0.3%"}
{"smiles": "Cc1ccc(NS(=O)(=O)c2cccc(C(=O)O)c2)cc1S(=O)(=O)N1CCCCC1", "inhibition": "5.9%"}
{"smiles": "COc1ccc(/C=N/NC(=O)c2cc(C34CC5CC(CC(C5)C3)C4)[nH]n2)cc1O", "inhibition": "49.4%"}
{"smiles": "COc1ccccc1-c1c(-c2ccc(OCC(=O)NN)cc2O)n[nH]c1C(F)(F)F", "inhibition": "4.3%"}
{"smiles": "COc1ccc(C2c3ccc4ccccc4c3Oc3ncn(Cc4ccco4)c(=N)c32)cc1OC", "note": "(stereo unspecified)", "inhibition": "96.1%"}
{"smiles": "Cc1ccc(-c2ccc(/C=C3\\SC(N4CCOCC4)=NC3=O)o2)cc1", "inhibition": "16.2%"}
{"smiles": "CCN(CC)CCNC(=S)N1CCn2c(nc3ccccc32)C1", "inhibition": "3.9%"}
{"smiles": "CC(C)n1cnc2c(Nc3ccc(C(=O)O)cc3)nc(Cl)nc21", "inhibition": "8.9%"}
{"smiles": "CN(c1ccc(C(=O)NCCSCc2ccccc2)cc1)S(=O)(=O)c1ccccc1", "inhibition": "-5.5%"}
{"smiles": "Cc1cc(SCC(=O)N/N=C/c2ccc(O)cc2O)nc2ccccc12", "inhibition": "13.8%"}
{"smiles": "N=c1c2c(ncn1Cc1ccco1)Oc1c(ccc3ccccc13)C2c1ccccc1", "note": "(stereo unspecified)", "inhibition": "65.9% (active)"}
{"smiles": "CCCN1Cc2cccc(C(=O)N3CCN(c4ccc(F)cc4)CC3)c2C1=O", "inhibition": "2.2%"}
{"smiles": "CN(CC(=O)Nc1ccccc1Oc1ccccc1)Cc1ccccc1F", "inhibition": "80.5% (active)"}
{"smiles": "O=S(=O)(c1ccc(F)cc1)N1CCCc2ccccc21", "inhibition": "93.9% (active)"}
{"smiles": "COc1ccc(C(C)=O)cc1CSc1nnc(Nc2ccc(C)cc2C)s1", "inhibition": "1.3%"}
{"smiles": "Cc1ccc(C(=O)N/C(=C/c2ccco2)C(=O)N2CCCCC2)cc1", "inhibition": "-6.4%"}
{"smiles": "Cc1cc2c(cc1S(=O)(=O)Nc1cccc(F)c1)n(C)c(=O)c(=O)n2C", "inhibition": "-13.1%"}
{"smiles": "O=C(NC(=S)Nc1ccccc1N1CCOCC1)c1ccc([N+](=O)[O-])cc1", "inhibition": "5%"}
{"smiles": "CCOC(=O)c1ccc(NC(=O)c2ccc3c(c2)C(=O)N(Cc2cccnc2)C3=O)cc1", "inhibition": "-16.9%"}
{"smiles": "Oc1oc(-c2ccc(Br)cc2)nc1C=Nc1ccc(Br)cn1", "inhibition": "-0.2%"}
{"smiles": "CCOC(=O)c1c(N)sc(-c2ccccc2)c1C", "inhibition": "-6.5%"}
{"smiles": "CN(C)CCNC(=O)COc1ccc(C23CC4CC(CC(C4)C2)C3)cc1", "inhibition": "33.6%"}
{"smiles": "CCCCC1(Cc2ccc([N+](=O)[O-])cc2)C(=O)N(c2ccccc2)N(c2ccccc2)C1=O", "inhibition": "51.2%"}
{"smiles": "CCOC(=O)C(=O)c1cn(C2OCC(OC(C)=O)C(OC(C)=O)C2OC(C)=O)c2ccccc12", "note": "(stereo unspecified)", "inhibition": "6.8%"}
{"smiles": "CC12CCC(C(=O)N(Cc3ccccc3)Cc3ccccc3)(OC1=O)C2(C)C", "note": "(stereo unspecified)", "inhibition": "3.1%"}
{"smiles": "COc1ccc(-c2c(-c3ccc(OCC(=O)NN)cc3O)n[nH]c2C)cc1", "inhibition": "-11.9%"}
{"smiles": "Cc1ccc(N2CN(CCc3ccccc3)CNC2=S)cc1", "inhibition": "5%"}
{"smiles": "CCOC(=O)Cc1c(Cl)c2ccccc2[nH]c1=O", "inhibition": "-1.4%"}
{"smiles": "O=c1[nH]c2ccccc2nc1-c1ccccc1", "inhibition": "5.1%"}
{"smiles": "CCOC(=O)c1cc(C#N)c(Oc2cccc(C(F)(F)F)c2)nc1-c1ccccc1", "inhibition": "10%"}
{"smiles": "O=C(OCc1nnc(-c2ccccc2)o1)C12CC3CC(CC(Br)(C3)C1)C2", "inhibition": "0.4%"}
{"smiles": "COc1ccc(C(C(=O)NCCC(C)C)N(CCCO)C(=O)c2snc(C(N)=O)c2N)cc1OC", "note": "(stereo unspecified)", "inhibition": "5%"}
{"smiles": "COc1ccc2oc(C(=O)OCC(=O)NC(C)c3ccccc3)c(C)c2c1", "note": "(stereo unspecified)", "inhibition": "-1.9%"}
{"smiles": "Cc1nn2c(N3CCOCC3)cc(C(C)(C)C)nc2c1-c1ccc(Cl)cc1", "inhibition": "-7.5%"}
{"smiles": "O=C(Cn1c(=O)oc2ccccc21)N1CCCC1", "inhibition": "-1.8%"}
{"smiles": "COC(=O)C1=C(C)N(Cc2ccccc2)C(=S)N[C@H]1c1cccc(F)c1", "inhibition": "18.7%"}
{"smiles": "CCCCCCOC(=O)c1ccc(NC(=O)c2cc(OC)c(OC)c(OC)c2Br)cc1", "inhibition": "-0.3%"}
{"smiles": "CC(=O)NC(=S)Nc1cccc2ccc(C)nc12", "inhibition": "-6.6%"}
{"smiles": "CCCCN1C(=O)/C(=C/C=C2\\N(C)c3ccccc3C2(C)C)SC1=S", "inhibition": "17.2%"}
{"smiles": "O=S(=O)(c1ccc(Br)cc1)c1nc(-c2ccco2)oc1NCC1CCCO1", "note": "(stereo unspecified)", "inhibition": "-16.8%"}
{"smiles": "COc1ccc(NC(=O)/C(Cl)=C(/Cl)S(=O)(=O)Cc2ccc(C)cc2)cn1", "inhibition": "-0.1%"}
{"smiles": "COc1ccc(S(=O)(=O)n2nc(OC(=O)c3c(-c4ccccc4Cl)noc3C)cc2N)cc1", "inhibition": "-4.9%"}
{"smiles": "O=c1[nH]c2ccccc2nc1-c1c[nH]c2ccccc12", "inhibition": "12.2%"}
{"smiles": "Cc1ccc(-c2ccnc3cc(C)nn23)cc1", "inhibition": "13.3%"}
{"smiles": "Cc1cccc(C)c1NS(=O)(=O)c1cc2c3c(c1)CC(=O)N3CCC2", "inhibition": "6.8%"}
{"smiles": "COc1ccccc1OC(=O)Nc1ccc(Cl)cc1", "inhibition": "0.1%"}
{"smiles": "COc1cc2c(cc1OC)-c1nc3ccccc3c(=O)n1C(C)(C)C2", "inhibition": "4.8%"}
{"smiles": "NS(=O)(=O)c1ccc(Oc2ccc(S(N)(=O)=O)cc2)cc1", "inhibition": "-4.4%"}
{"smiles": "COc1ccc(Cn2ccnc2SCC(=O)Nc2nnc(C)s2)cc1", "inhibition": "-0.9%"}
{"smiles": "Cc1[nH]nc2c1/C(=N/O)CC(c1ccccc1)C2", "note": "(stereo unspecified)", "inhibition": "-5.5%"}
{"smiles": "COc1ccc(Cl)cc1S(=O)(=O)n1ccnc1", "inhibition": "4.2%"}
{"smiles": "Cc1ccc2nc3nc(NCC4CCCO4)c(C(=O)NC4CCCC4)cc3c(=O)n2c1", "note": "(stereo unspecified)", "inhibition": "0.8%"}
{"smiles": "O=C(N1CCCC1)C(F)(F)Oc1ccc(F)cc1", "inhibition": "10.6%"}
{"smiles": "N=C1S/C(=C\\c2cccc3ccccc23)C(=O)N1c1ccc(F)cc1", "inhibition": "-1.5%"}
{"smiles": "Cc1c(C(=O)NCc2ccc3c(c2)OCO3)sc2nc(-c3ccc(F)cc3)cn12", "inhibition": "11.5%"}
{"smiles": "N#CC(C#N)=C1C=C2C=C(N3CCCCC3)CCC2CC1", "note": "(stereo unspecified)", "inhibition": "3.1%"}
{"smiles": "Cc1ccc(CSCCNC(=O)c2ccc(N(C)S(=O)(=O)c3ccccc3)cc2)cc1", "inhibition": "4.4%"}
{"smiles": "COc1ccc(C)cc1Nc1n[n+](-c2ccccc2)c(-c2ccc(SC)cc2)s1", "inhibition": "4.4%"}
{"smiles": "Cc1ccccc1CN(C)CC(=O)Nc1ccccc1Oc1ccccc1", "inhibition": "52.5%"}
{"smiles": "CC1=NOC(=O)/C1=C\\c1ccc(-c2ccc(Cl)cc2Cl)o1", "inhibition": "21%"}
{"smiles": "O=C(CSc1ccc(F)cc1)NC12CC3CC(CC(C3)C1)C2", "inhibition": "-6%"}
{"smiles": "Cc1nc(-c2ccc([N+](=O)[O-])cc2)sc1C(=O)O", "inhibition": "6.9%"}
{"smiles": "CC[n+]1c(/C=C/c2ccc(N(C)C)cc2)ccc2ccccc21", "inhibition": "-0.1%"}
{"smiles": "CC1CCCN(C(=O)Cn2nnc(-c3ccccc3F)n2)C1", "note": "(stereo unspecified)", "inhibition": "4.4%"}
{"smiles": "Cc1ccc(NC(=O)CN(C)C(=O)CCOc2cccc(C)c2)cc1", "inhibition": "7.3%"}
{"smiles": "Cc1sc2nc(CSc3nc4ccccc4c(=O)n3CCCN3CCOCC3)[nH]c(=O)c2c1C", "inhibition": "89.7% (active)"}
{"smiles": "O=C(COC(=O)c1cc(=O)[nH]c(=O)[nH]1)Nc1cccc(S(=O)(=O)N2CCCCC2)c1", "inhibition": "-7.4%"}
{"smiles": "COC(=O)C1=C(C)N(Cc2ccccc2)C(=O)N[C@H]1c1cccc(C(F)(F)F)c1", "inhibition": "6.8%"}
{"smiles": "Cc1cc(C(=O)CSc2nnnn2-c2ccc(O)cc2)c(C)n1C", "inhibition": "3.7%"}
{"smiles": "O=[N+]([O-])c1c(Nc2ccccn2)cc(Cl)c2nonc12", "inhibition": "4.7%"}
{"smiles": "O=C(NCc1ccccc1)c1ccc(C2SCC(=O)N2Cc2ccccc2)cc1", "note": "(stereo unspecified)", "inhibition": "4.1%"}
{"smiles": "O=C(/C=C/c1ccc(S(=O)(=O)N2CCOCC2)cc1)N1CCN(c2ccccc2)CC1", "inhibition": "-10.2%"}
{"smiles": "Oc1ccc(/C=N/Nc2nc(-c3cccnc3)nc3ccccc23)c(O)c1", "inhibition": "1.9%"}
{"smiles": "Cc1cc(C)nc(SC2CC(=O)N(c3ccc(Cl)cc3)C2=O)n1", "note": "(stereo unspecified)", "inhibition": "20.8%"}
{"smiles": "Oc1ccccc1C1=NN(c2ccccc2)C(c2ccc(F)cc2)C1", "note": "(stereo unspecified)", "inhibition": "-10.6%"}
{"smiles": "CCOC(=O)C1CCN(CC(=O)Nc2ccc(OC)c(Cl)c2)CC1", "inhibition": "17.5%"}
{"smiles": "COc1cc(NS(=O)(=O)c2ccc(Nc3nc(-c4ccccn4)cs3)cc2)nc(OC)n1", "inhibition": "2.2%"}
{"smiles": "C=CS(=O)(=O)c1ccc(Oc2ccc(S(=O)(=O)C=C)cc2)cc1", "inhibition": "70.4% (active)"}
{"smiles": "Cc1ccc(C)c(NC(=O)c2ccccc2C(=O)c2ccccc2)c1", "inhibition": "79.4% (active)"}
{"smiles": "NC(=O)[C@@H]1CCOc2c(F)cc([N+](=O)[O-])cc2C(=O)N[C@@H](CO)C(=O)NCC(=O)N1", "inhibition": "1.8%"}
{"smiles": "CN(C(=O)C1CCC1C(=O)O)c1nc(-c2ccc(Cl)s2)cs1", "note": "(stereo unspecified)", "inhibition": "11.8%"}
